# PubChem BioAssay (EPA / NIEHS)
# Where “and” joins values, the source holds several entries; their conditions need not be identical. Identical values can stand only once. Calls of active or inactive are those of the source. Rule for the calls: active = hit-call score of the fitted dose curve at least 0.9, where 1 is the maximum; inactive = score below 0.9.
# Biological target: Nuclear respiratory factor 1 (Homo sapiens) (UniProt Q16656)
# Test: ATG_NRF1_CIS: Attagene CIS-FACTORIAL HepG2 Assay for human Nuclear Respiratory Factor 1 (NRF1) Orphan Gene (AID 2282987)
# Details: HepG2 NRF1 cis-element reporter, Attagene multiplex; actives raise or lower the signal
# Experimental: ATG_CIS is a cell-based, multiplexed-readout assay that uses HepG2, a human liver cell line, with measurements taken at 24 hours after chemical dosing in a 24-well plate.ATG_NRF1_CIS is one of 52 assay component(s) measured or calculated from the ATG_CIS assay. It is designed to make measurements of mRNA induction, a form of inducible reporter, as detected with fluorescence intensity signals by Reverse transcription polymerase chain reaction (RT-PCR) and Capillary electrophoresis technology.Data from the assay component ATG_NRF1_CIS was analyzed into 1 assay endpoint. This assay endpoint, ATG_NRF1_CIS, was analyzed with bidirectional fitting relative to DMSO as the negative control and baseline of activity. Using a type of inducible reporter, measures of mRNA for gain or loss-of-signal activity can be used to understand the reporter gene at the transcription factor-level as they relate to the gene NRF1. Furthermore, this assay endpoint can be referred to as a primary readout, because this assay has produced multiple assay endpoints where this one serves a reporter gene function. To generalize the intended target to other relatable targets, this assay endpoint is annotated to the dna binding intended target family, where the subfamily is nuclear respiratory factors.
# Human liver HepG2 cells are transiently transfected with multiple reporter transcription units (MRTUs) in 6-well plates using FuGene 6 reagent (Roche; 3 ml FuGene/1 mg DNA). The MRTU constructs are regulated by a cis-regulating element (promoter). […] A major difference between the CIS and TRANS system is that in CIS activities of endogenous TFs are measured, whereas the TRANS assay evaluates changes in activities of exogenous, chimeric NR-Gal4 proteins. […] At the end of 24 hour incubation, total RNA was isolated using TriZol reagent (Invitrogen). The isolated RNA is then reverse-transcribed using oligo(dT) primer and Mo-MLV reverse transcriptase (Invitrogen) with DNAse I (Ambion) treatment for 30 min. The one-tenth of the produced cDNA was amplified by PCR using Taq DNA polymerase (Invitrogen) and two reporter sequence-specific primers. The PCR products were fluorescently labeled by primer extension with 6-arboxyfluorescein (6-FAM) 5'-labeled reporter sequence-specific primer (2 min at 95 C, 20 s at 68 C and 10 min at 72 C) and these products were digested with 5U of HpaI (New England Biolabs) for 2h at 37 C. The fragments were purified using Qiaquick PCR columns (Qiagen), analyzed on an ABI 3130xL genetic analyzer (Applied Biosystems) with peak positions identified by using a set of X-rhodamine (ROX)-labeled MapMarker1000 molecular weight standards (BioVentures). The raw capillary electrophoresis data was processed using Attagraph software (Attagene).
# Chain of Nuclear respiratory factor 1 (Homo sapiens) (Q16656 whole entry, looked up): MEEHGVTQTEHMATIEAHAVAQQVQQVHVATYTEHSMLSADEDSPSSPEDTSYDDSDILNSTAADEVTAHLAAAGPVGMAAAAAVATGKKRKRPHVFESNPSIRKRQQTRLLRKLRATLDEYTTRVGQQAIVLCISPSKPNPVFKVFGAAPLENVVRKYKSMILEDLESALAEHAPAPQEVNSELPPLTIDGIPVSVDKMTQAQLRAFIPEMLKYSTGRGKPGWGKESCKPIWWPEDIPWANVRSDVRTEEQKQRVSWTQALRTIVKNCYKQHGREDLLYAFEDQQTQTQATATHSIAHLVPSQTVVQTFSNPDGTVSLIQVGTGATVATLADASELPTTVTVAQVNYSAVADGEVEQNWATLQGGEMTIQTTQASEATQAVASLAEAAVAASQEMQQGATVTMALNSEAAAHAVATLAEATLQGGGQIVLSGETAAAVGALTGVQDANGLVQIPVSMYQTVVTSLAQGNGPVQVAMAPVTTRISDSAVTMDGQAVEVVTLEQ
SMILES,outcome,AC50
CC(C)c1ccc(CO)cc1,inactive,
CC(C)CCCCCCOC(=O)c1ccccc1C(=O)OCCCCCCC(C)C,inactive,
CC(=O)[O][Hg][c]1ccccc1,inactive,
C=C(C)C#N,inactive,
N#CCCO,inactive,
CCOP(=S)(OCC)SCSP(=S)(OCC)OCC,inactive,
C=CC(=O)OCCCCCC(C)C,inactive,
Oc1c(I)cc(I)cc1I,inactive,
O=C(CCl)CCl,,56 µM (active)
Cl/C=C\C[N+]12CN3CN(CN(C3)C1)C2,inactive,
C[C@]12CCC(=O)C[C@@H]1CC[C@@H]1[C@@H]2CC[C@]2(C)[C@@H](O)CC[C@@H]12,inactive,
ClCC(Cl)CCl,inactive,
COc1ccc(OC)c(C=O)c1,inactive,
O=C(Nc1ccc2[nH]ccc2c1)c1cc2cc(F)ccc2n1Cc1cccc(F)c1,inactive,
O=C(O)Cc1ccccc1,inactive,
CN(C)P(=O)(N(C)C)N(C)C,inactive,
COc1cc(OC)nc(NC(=O)NS(=O)(=O)c2ncccc2C(=O)N(C)C)n1,inactive,
COC(=O)c1sccc1S(=O)(=O)NC(=O)Nc1nc(C)nc(OC)n1,inactive,
CC1CN1P(=O)(N1CC1C)N1CC1C (stereo not given),inactive,
CCCCC(CC)CO[N+](=O)[O-] (stereo not given),inactive,

SMILES,outcome,AC50
COP(=S)(OC)Oc1ccc(S(=O)(=O)N(C)C)cc1,inactive,
CCC(C)c1cccc(C(C)CC)c1O (stereo not given),inactive,
O=C(O)C(Cl)(Cl)Cl,inactive,
Cc1ccc(N)cc1Cl,inactive,
O=C(O)C(F)(F)C(F)(F)C(F)(F)C(F)(F)C(F)(F)C(F)(F)F,inactive,
O=C1CCCN1,inactive,
Nc1ccc(N=Nc2ccc(-c3ccc(N=Nc4c(S(=O)(=O)O)cc5cc(S(=O)(=O)O)c(N=Nc6ccccc6)c(O)c5c4N)cc3)cc2)c(N)c1,inactive,
ClC(Cl)=C(Cl)C(Cl)=C(Cl)Cl,inactive,
O=[N+]([O-])c1ccc(O)c([N+](=O)[O-])c1,inactive,
C(=NC1CCCCC1)=NC1CCCCC1,inactive,
CCCCP(CCCC)CCCC,inactive,
CC1(C)Cc2cccc(O)c2O1,inactive,
CC(=[OH+])/C=C(/C)[O-].CC(=[OH+])/C=C(/C)[O-].CC(=[OH+])/C=C(/C)[O-].[Al],inactive,
CC(C)(c1ccc(OCC2CO2)cc1)c1ccc(OCC2CO2)cc1 (stereo not given),inactive,
Nc1cccc2ccccc12,inactive,
[O-][Cl+2]([O-])O,inactive,
CCc1ccccc1C,inactive,
C[C@@H](Oc1ccc(Cl)cc1Cl)C(=O)O,inactive,
C[C@@H]1C[C@@H]([C@H](O)CC2CC(=O)NC(=O)C2)C(=O)[C@@H](C)C1,inactive,
O=C(O)C(F)(F)C(F)(F)C(F)(F)C(F)(F)C(F)(F)C(F)(F)C(F)(F)C(F)(F)C(F)(F)C(F)(F)F,,162 µM (active) and 31.1 µM (active)
